Source: PubChem (The Scripps Research Institute Molecular Screening Center)
Only some compounds are listed: those with a hit (about 3.5% of all), similar ones and a draw of the others.
TEAD-YAP inh: TEAD-YAP interaction inhibition, primary screen, TEAD-YAP interaction inhibitor project, luminescence, HEK-TIYL cells; inhibition, % at 9.12 µM; TEAD-Gal4/YAP UAS-luciferase luminescence; 1.4% of 640,000 active; in the data active means inhibition above about 32%
FBW7 activator: FBW7 E3 ligase activators, primary screen, biochemical, AlphaScreen, human | 0.13% of 650,000 active | normalized activity (activation), % at 26.1 µM | AID 1259310, 2017 | AlphaScreen FBW7–phospho-cyclin E peptide binding, activator screen; in the data active means normalized activity above about 1.9%;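 further: purified mutant Fbw7 with reduced substrate affinity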
MITF primary: MITF inhibitors, primary screen, biochemical, AlphaScreen, human; Microphthalmia-associated transcription factor (Homo sapiens), O75030; inhibition, % at 2.6 µM; AID 1259374, 2018; 0.91% of 650,000 active; AlphaScreen MITF homodimerization, bead proximity signal; in the data active means inhibition above about 50%
Target sequence (O75030 whole entry, looked up): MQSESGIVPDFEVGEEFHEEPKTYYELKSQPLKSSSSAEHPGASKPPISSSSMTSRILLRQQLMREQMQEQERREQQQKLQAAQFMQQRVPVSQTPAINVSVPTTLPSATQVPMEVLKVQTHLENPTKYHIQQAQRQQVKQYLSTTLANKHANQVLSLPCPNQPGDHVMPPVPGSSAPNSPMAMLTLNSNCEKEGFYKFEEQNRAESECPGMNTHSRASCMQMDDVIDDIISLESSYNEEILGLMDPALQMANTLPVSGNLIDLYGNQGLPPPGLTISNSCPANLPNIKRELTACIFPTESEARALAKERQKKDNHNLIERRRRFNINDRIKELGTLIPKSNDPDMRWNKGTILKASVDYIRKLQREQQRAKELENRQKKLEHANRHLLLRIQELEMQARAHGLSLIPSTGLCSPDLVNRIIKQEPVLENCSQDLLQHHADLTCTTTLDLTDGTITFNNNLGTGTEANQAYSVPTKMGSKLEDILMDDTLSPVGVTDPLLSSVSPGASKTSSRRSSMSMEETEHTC
GPR151 ag: activators of human GPR151, primary screen, cell-based, PathHunter beta-arrestin, luminescence; 1% of 650,000 active; PathHunter beta-arrestin GPR151 cells; activation, % at 11.2 µM; G-protein coupled receptor 151 (Homo sapiens), Q8TDV0; AID 1508602, 2020; in the data active means activation above about 4.9%
MITF inh conf: MITF inhibitors, retest of hits, confirmation, biochemical, AlphaScreen, triplicate; shares compounds with MITF primary; AlphaScreen MITF homodimerization, biotin/His-MITF beads; inhibition, % at 2.6 µM; 16% of 4,700 active;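 active means inhibition above a cutoff derived from the DMSO control wells, cut at about 28% in these data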;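 further: inhibitors lower the bead chemiluminescence by keeping MITF from dimerizing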
AlphaScreen DR: AlphaScreen optical interference compounds, dose response, counter-screen, biochemical, HTS | shares compounds with MITF primary | AlphaScreen optical interference counterscreen, cell-free | IC50, µM | 6% of 480 active | AID 1259373, 2018; call rule not given here
AlphaScreen intf2: AlphaScreen optical interference compounds, counter-screen for MITF inhibitor project, biochemical, triplicate; shares compounds with MITF primary; LysRS AlphaScreen counterscreen, signal interference; inhibition, % at 2.6 µM; 7.6% of 4,700 active;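 active means inhibition above a cutoff derived from the DMSO control wells, cut at about 30% in these data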
Large screens that a line does not name were inactive (follow-up assays come after a bar, where shown).

O=[N+]([O-])c1ccc(N2CCN(Cc3cccnc3)CC2)cc1	MITF primary 59 | MITF inh conf inactive | AlphaScreen intf2 inactive
COc1ccccc1CNC(=O)CN1CCN(C)CC1	MITF primary 80 | MITF inh conf inactive | AlphaScreen intf2 inactive
Cc1ccc(N/C(N)=N/c2nc(C)cc(C)n2)cc1	none
c1coc(-c2ncc3ccccn23)c1	none
COc1cccc(OC)c1OCCCN1CC(C)OC(C)C1 (stereo not given)	MITF primary 62.0 | MITF inh conf inactive | AlphaScreen intf2 inactive
CCOC(=O)CNC(=O)n1ncc2cc(Cl)ccc21	none
CSc1ccc(C(=O)O)s1	MITF primary 75 | MITF inh conf 35 | AlphaScreen DR inactive | AlphaScreen intf2 inactive
O=C(NC1CCN(C(=O)CN2CCOCC2)CC1)c1ccccc1F	MITF primary 69 | MITF inh conf inactive | AlphaScreen intf2 inactive
Cc1cccc2sc(=NC(=O)c3ccccc3S(C)(=O)=O)n(C)c12	none
COc1ccc(OC)c(CN2CCN(S(=O)(=O)c3ccccc3[N+](=O)[O-])CC2)c1	none
Cc1ccccc1CN1CCN(C2CCCC2)CC1	MITF primary 57 | MITF inh conf inactive | AlphaScreen intf2 inactive
FC(F)(F)c1ccccc1CN1CCN(Cc2cccnc2)CC1	MITF primary 83.1 | MITF inh conf inactive | AlphaScreen intf2 inactive
CS(=O)(=O)N(CC(=O)Nc1ccc(OCc2ccccc2)cc1)C1CCCCC1	none
C=CCNCCOCCOc1ccc(C)cc1Br	MITF primary 60 | MITF inh conf inactive | AlphaScreen intf2 inactive
COc1ccccc1N1CCN(C(=O)CSc2nc3ccccc3c(=O)n2NC(=O)Cc2ccccc2)CC1	none
CN(CCc1ccccn1)Cc1c[nH]c2ccccc12	MITF primary 74 | MITF inh conf inactive | AlphaScreen intf2 inactive
Cc1cc(C(=O)N=c2sc3ccccc3n2C)no1	none
Cc1cc(C(=O)Nc2ccc3c(c2)OCO3)on1	none
CCc1ccc(-n2c(C)cc(/C=C3/C(=N)N4C=CSC4=NC3=O)c2C)cc1	none
O=[N+]([O-])c1ccc(S(=O)(=O)N2CCN(C3CCCCCC3)CC2)cc1	none
N#Cc1ccc(OCC(O)CNCCCN2CCCC2=O)cc1 (stereo not given)	MITF primary 50.6 | MITF inh conf inactive | AlphaScreen intf2 inactive
CCOc1ccccc1OCCOCCNC(C)CC (stereo not given)	MITF primary 77 | MITF inh conf inactive | AlphaScreen intf2 inactive
N#C/C(=C\c1ccc(O)c(Br)c1)c1nc(-c2ccc3c(c2)OCO3)cs1	none
COc1ccc(CCNCC(=O)Nc2ccccc2N2CCCCC2)cc1	MITF primary 61 | MITF inh conf inactive | AlphaScreen intf2 inactive
O=[N+]([O-])c1ccccc1CN1CCN(Cc2ccccn2)CC1	MITF primary 69.2 | MITF inh conf inactive | AlphaScreen intf2 inactive
c1ccc(CN2CCC(N3CCN(C4CCCCCC4)CC3)CC2)cc1	none
COc1ccc(CN2CCN(Cc3ccc(Cl)cc3)CC2)cc1OC	MITF primary 74.1 | MITF inh conf inactive | AlphaScreen intf2 inactive
COc1ccc(C(=O)Nc2ccc(S(=O)(=O)NC3CCCCC3)cc2)cc1[N+](=O)[O-]	none
O=C1NC(=O)C(Cc2cc(Cl)c3cccnc3c2O)C(=O)N1	MITF primary 57.7 | MITF inh conf 82.1 | AlphaScreen intf2 84.6
Cc1cc(C(=O)N=c2sc3cc4c(cc3n2C)OCCO4)no1	MITF primary 76.3 | MITF inh conf inactive | AlphaScreen intf2 inactive
COc1ccccc1-n1c(SCC(=O)Nc2ccc(F)cc2)nnc1-c1ccncc1	none
Cc1cc(C(=O)N/N=C/c2cccc([N+](=O)[O-])c2)c2ccccc2n1	none
O=C(O)CCNC(=O)/C=C/c1ccccc1	none
CCn1c2ccccc2c2cc(CN3CCN(C(=O)c4cccnc4)CC3)ccc21	MITF primary 58 | MITF inh conf inactive | AlphaScreen intf2 inactive
O=[N+]([O-])c1cccc(S(=O)(=O)Nc2nc3ccccc3nc2-[n+]2cc[nH]c2)c1	none
Cc1ccc(C(=O)c2cc(C)sc2NC(=O)CN2CCOCC2)cc1	none
O=C(O)c1cc2ncc(-c3n[nH]c(-c4cnc5cc(C(=O)O)nn5c4)c3[N+](=O)[O-])cn2n1	MITF primary 68 | MITF inh conf 58 | AlphaScreen DR inactive | AlphaScreen intf2 inactive
C=CCc1cc(OC)ccc1OCCN1CC(C)OC(C)C1 (stereo not given)	MITF primary 64 | MITF inh conf inactive | AlphaScreen intf2 36
CCOc1ccc(OCCCCN2CCN(C)CC2)cc1	MITF primary 86 | MITF inh conf inactive | AlphaScreen intf2 inactive
CCOC(=O)N1CCN(C(=S)Nc2ccc(OCC)cc2)CC1	MITF primary 102 | MITF inh conf 64 | AlphaScreen DR inactive | AlphaScreen intf2 inactive
COc1ccc2[nH]c3c(=O)n(CCCCC(=O)NC(C)C)c(=S)[nH]c3c2c1	none
CC(C)CC(=O)N1CCN(Cc2ccccc2[N+](=O)[O-])CC1	MITF primary 56 | MITF inh conf inactive | AlphaScreen intf2 inactive
CCOC(=O)C1=C(O)/C(=C\c2cccc(Oc3ccccc3)c2)N=C1C	none
Fc1cncc(-c2ccnc(Nc3ccc(-n4cnc(N5CCOCC5)n4)cc3)n2)c1	none
COc1cc(-c2cnc3c(NC4CCC(O)CC4)nccn23)cc(OC)c1OC (stereo not given)	none
CCCNCc1c(C(=O)O)n(Cc2ccc(C)cc2)c2cc(OC)ccc12	none
COc1ccc(CN2CCN(Cc3ccccc3Cl)CC2)c(OC)c1OC	MITF primary 54 | MITF inh conf inactive | AlphaScreen intf2 inactive
COc1ccc(OC)c(-n2c(CNC(=O)c3cccs3)nnc2SCC(=O)Nc2cccc(C)c2)c1	MITF primary 62 | MITF inh conf inactive | AlphaScreen intf2 inactive
CCN1CCN(CCNC(=O)CCCN2C(=S)NC(C)(C)CC2C)CC1 (stereo not given)	MITF primary 71 | MITF inh conf inactive | AlphaScreen intf2 inactive
COc1ccc(COC(=O)C2=C(C)NC3=C(C(=O)CCC3)C2c2cc3c(cc2[N+](=O)[O-])OCO3)cc1 (stereo not given)	none
Cc1ncc2c(c1CNC(=O)Cc1cccs1)CCN(C(=O)CCC1CCCC1)C2	none
CN1CCCN(Cc2cccc3ccccc23)CC1	MITF primary 51.5 | MITF inh conf inactive | AlphaScreen intf2 inactive
CCN1CCN(CCOCCOc2cccc(Oc3ccccc3)c2)CC1	MITF primary 79 | MITF inh conf inactive | AlphaScreen intf2 inactive
